In PubChem BioAssay (NCI):
The panel holds about 83,000 compounds, 20% with a hit somewhere; the sample as a whole holds those more often.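 Treatment: one concentration, 48 hours, 96-well format. Scoring: percent growth, with anything below 10 considered active.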 Active and inactive are the calls of the source.

What was measured:
Experiment in all cases: NCI-60 one-dose screen, 48 h (100 = growth as untreated, 0 = no growth, -100 = all killed)
Conditions in all cases: 10 µM
[1] = system: DU-145 prostate
[2] = system: K-562 leukemia
[3] = system: MALME-3M melanoma
[4] = system: MDA-MB-231 breast
[5] = system: SF-268 CNS
[6] = system: SF-295 CNS
[7] = system: SF-539 CNS
[8] = system: UACC-257 melanoma
[9] = system: M14 melanoma
[10] = system: HCT-15 colon
[11] = system: HT29 colon
[12] = system: SNB-75 CNS
[13] = system: SNB-19 CNS
[14] = system: U251 CNS
[15] = system: PC-3 prostate
[16] = system: SK-MEL-5 melanoma
[17] = system: UACC-62 melanoma
[18] = system: LOX IMVI melanoma
[19] = system: SK-MEL-28 melanoma
[20] = system: RXF 393 renal

Measured: growth

CC1(C)[C@@H](NCO)CC[C@]2(C)[C@H]3C(=O)C=C4[C@@H]5C[C@](C)(CO)CC[C@]5(C)CC[C@@]4(C)[C@]3(C)CC[C@@H]12
inactive: [1] 79.4% | [3] 49% | [4] 44.2% | [5] 68.8% | [7] 45.4% | [8] 33.4% | [9] 25.5% | [10] 13.6% | [11] 13.9% | [12] 106% | [13] 70.1% | [14] 18.9% | [15] 31.3% | [16] 61% | [17] 50.2%
active: [2] 8.51% | [6] 2.19% | [18] -74.8% | [19] -29.5%

Clc1ccc2c(N/N=C/c3c[nH]c4ccc(Br)cc34)ccnc2c1
active: [1] -79.3% | [2] -25.5% | [3] -83% | [4] -90.4% | [5] -35.7% | [6] -99.4% | [7] -87.6% | [8] -83.8% | [9] -46.3% | [10] -80.3% | [11] -3.08% | [12] -91.1% | [13] -85.6% | [14] -25.6% | [15] -52.9% | [16] -100% | [17] -85.4% | [18] -77.7%

O=C1NC(=NC23CC4CC(CC(C4)C2)C3)N/C1=C\c1ccc2ncccc2n1
active: [1] 2.14% | [3] -41.3% | [4] -18.5% | [20] -78.1% | [5] -29.8% | [6] -27.5% | [7] -77.7% | [8] -4.23% | [10] -16.2% | [11] -17.4% | [12] -70.7% | [14] 5.17% | [15] -0.602% | [16] -68.3% | [17] -64.4% | [18] -42.6% | [19] -30.2%
inactive: [2] 13.6% | [9] 14.5%

N#Cc1c(-c2ccc(Cl)cc2)cc(-c2ccccc2)nc1OCc1ccccc1
inactive: [1] 90.7% | [2] 45% | [3] 102% | [4] 80.2% | [5] 92.9% | [6] 66.2% | [7] 75.2% | [8] 80.6% | [9] 90.9% | [10] 36.1% | [11] 65% | [12] 74.7% | [13] 89.8% | [14] 60.2% | [15] 40.1% | [16] 54% | [17] 62.3% | [18] 65.7% | [19] 86%

O=C(Cn1nc(-c2ccccc2)ccc1=O)NNC(=S)NC1CCCCC1
inactive: [1] 117% | [2] 90.4% | [3] 105% | [4] 109% | [5] 113% | [6] 101% | [7] 97.3% | [8] 111% | [9] 122% | [10] 97.9% | [11] 127% | [12] 96.6% | [13] 100% | [14] 102% | [15] 96.4% | [16] 100% | [17] 96.2% | [18] 99%

COc1ccc(-c2cc(C(=O)N=Nc3c(O)[nH]c4ccc(F)cc34)c3ccccc3n2)cc1
active: [4] 6.12% | [14] 7.34%
inactive: [1] 74.7% | [2] 25.2% | [3] 25.3% | [5] 47.9% | [6] 104% | [7] 39.5% | [8] 109% | [9] 74.4% | [10] 21.5% | [11] 61.9% | [12] 84.6% | [13] 44.1% | [15] 76.6% | [16] 72.4% | [17] 81.4% | [18] 24.1%

O=C(Nc1ccc(I)cc1)Nc1nc2ccc([N+](=O)[O-])cc2s1
active: [1] -100% | [2] -82.8% | [3] -99.7% | [4] -100% | [20] -95.1% | [5] -83.7% | [6] -95.4% | [7] -99.7% | [8] -91% | [9] -100% | [10] -100% | [11] -93.3% | [12] -93.4% | [14] -94% | [15] -75.7% | [16] -100% | [17] -98% | [18] -100% | [19] -99%

CCOC(=O)C1=C(N)N(c2ccccc2)C2=C(C(=O)CC(C)(C)C2)C1c1ccc(Cl)cc1 (stereo unspecified)
inactive: [1] 58.3% | [2] 18.3% | [3] 15.9% | [4] 53% | [5] 58% | [6] 21.3% | [7] 36.2% | [8] 28% | [9] 28.2% | [10] 14.5% | [11] 34.8% | [12] 73% | [13] 34.9% | [14] 42% | [15] 21.6% | [16] 27.7% | [17] 22.2% | [18] 41.5%

COc1ccc(-c2ccc(SCC(=O)Nc3ccc(C#N)cc3)nn2)cc1
inactive: [1] 105% | [2] 90% | [3] 78.6% | [4] 85.4% | [5] 99.1% | [6] 81.3% | [7] 71% | [8] 98.9% | [9] 93% | [10] 97.3% | [11] 130% | [12] 93.7% | [13] 64.9% | [14] 70.7% | [15] 85% | [16] 94.4% | [17] 72.3% | [18] 84.7%

O=C(CSc1nnc(-c2c[nH]c3ccccc23)n1-c1ccccc1)c1ccc(Cl)cc1
inactive: [1] 88.4% | [2] 69% | [3] 64% | [4] 51.7% | [5] 69.4% | [6] 55% | [7] 49.5% | [8] 72.3% | [9] 80.6% | [10] 73.3% | [11] 42.6% | [12] 54.7% | [13] 40% | [14] 30.1% | [15] 60.4% | [16] 78.2% | [17] 52.8% | [18] 15.9%

COc1cc2c3c(n(CCCn4ccnc4)c(=O)c2cc1OC)-c1nc2c(cc1C3=O)OCO2
active: [6] -7.74% | [7] -10.1% | [16] 7.02% | [17] 4.19% | [18] 0.388%
inactive: [1] 13.4% | [2] 28.4% | [3] 59.9% | [4] 84.1% | [5] 42.4% | [8] 66% | [9] 19.9% | [10] 52.1% | [11] 31.5% | [12] 82.8% | [13] 25.6% | [14] 20.9% | [15] 60.4% | [19] 80.9%

C/C(=N\N=C\c1ccc(Cl)c([N+](=O)[O-])c1)c1ccc2c(c1)Nc1ccccc1S2
active: [3] -3.5% | [14] -35%
inactive: [1] 28.1% | [2] 38.6% | [4] 32.4% | [5] 47.3% | [6] 42.7% | [7] 12.8% | [8] 51.2% | [9] 62.6% | [10] 50.8% | [11] 35.5% | [12] 109% | [13] 31.2% | [15] 13.5% | [16] 38.8% | [17] 38.8% | [18] 37.2% | [19] 60.9%

Cc1ccc2nc(-c3ccc(-c4nnc(SCC(=O)Nc5ccc(Br)cc5)o4)cc3)[nH]c2c1
inactive: [1] 82.9% | [3] 87.1% | [4] 77.9% | [5] 80.6% | [6] 63.8% | [7] 68.3% | [8] 96.5% | [9] 66.6% | [10] 42% | [11] 77.5% | [12] 83.8% | [13] 70.3% | [14] 11.5% | [15] 56.8% | [16] 85.5% | [17] 57.3% | [19] 92.4%
active: [2] 7.89% | [18] -12.7%

Cc1cc(=O)oc2cc(OCCCCOc3ccc(/C=C/C(=O)Nc4cccc(Cl)c4)cc3)ccc12
inactive: [1] 46.5% | [2] 63.8% | [3] 29.8% | [4] 88.3% | [5] 61.4% | [6] 78.6% | [7] 72.6% | [8] 81.5% | [9] 71.9% | [10] 60.3% | [11] 86.4% | [12] 87.7% | [13] 74.7% | [14] 56.8% | [15] 91.2% | [16] 60.6% | [17] 75.3% | [18] 64.4%

CN1CCN(c2ccc(C(=O)/C=C/c3ccc(OC(F)F)cc3)cc2)CC1
active: [2] 6.23% | [7] -39.8% | [10] -49.1% | [14] -15.6% | [18] -100%
inactive: [1] 57.8% | [3] 84.1% | [4] 41.5% | [5] 81% | [6] 47.4% | [8] 68.7% | [9] 31.6% | [11] 13.4% | [12] 73.8% | [13] 47.4% | [15] 25.5% | [16] 52.9% | [17] 44.6% | [19] 67.5%

COc1cc2c3c(n(CCCNC(C)C)c(=O)c2cc1OC)-c1nc2c(cc1C3=O)OCO2
inactive: [6] 11.7% | [12] 78.6% | [13] 33.2% | [16] 54.4% | [17] 22%
active: [1] 8.46% | [2] 2.95% | [3] -92.3% | [4] -90.5% | [5] -72.5% | [7] -6.71% | [8] -30.4% | [9] -48.8% | [10] -87.9% | [11] -65.4% | [14] -76.3% | [15] -66.1% | [18] -97.3%
